# About 83,000 compounds went through this panel and 20% of them were active in at least one assay; those are over-represented in the sample as a whole.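 Cell lines were cultured in 96-well plates, exposed to a single compound concentration, and assessed for percent growth 48 hours later.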 A number with no mark means an inactive call. Active and inactive are the calls of the source. How the source made its calls: active means growth percent below 10; inactive means the rest.
# Key:
# Assay in all cases: NCI-60 one-dose screen, 48 h (100 = growth as untreated, 0 = no growth, -100 = all killed)
# SN12C renal = conditions: 10 µM unless noted
# UO-31 renal = conditions: 10 µM unless noted
# ACHN renal = conditions: 10 µM unless noted
# CAKI-1 renal = conditions: 10 µM unless noted
# A498 renal = conditions: 10 µM unless noted
# MOLT-4 leukemia = conditions: 10 µM unless noted
# EKVX NSCLC = conditions: 10 µM
# CCRF-CEM leukemia = conditions: 10 µM
# TK-10 renal = conditions: 10 µM unless noted
Compound,growth (SN12C renal),growth (UO-31 renal),growth (ACHN renal),growth (CAKI-1 renal),growth (A498 renal) [%],growth (MOLT-4 leukemia),growth (EKVX NSCLC),growth (CCRF-CEM leukemia),growth (TK-10 renal)
CCCCCCCCCC(C)NC(=O)CCl (stereo unspecified),75.1%,83.7%,93%,93.4%,91.3,72.1%,–,–,–
O=C(Nc1ccc(-n2cc(-c3ccncc3)c(-c3ccc(Cl)c(O)c3)n2)cc1)Nc1cc(C(F)(F)F)cc(C(F)(F)F)c1,30.1%,35.3%,12%,8.54% (active),17.7,9.3% (active),15.9%,2.13% (active),–
O=C(CN1CCN(c2cccc(Cl)c2)CC1)N1CCN(c2nnc(-c3ccc(Cl)cc3)c(-c3ccc(Cl)cc3)n2)CC1,75.7%,–,65.3%,105%,63.1,36.4%,59%,48.7%,90.2%
N#Cc1c2ncccc2c2nnc3cc(Cl)c(Cl)cc3n12,110%,76.3%,84.5%,70.3%,115,98.9%,84.1%,–,67.7%
CCCCCCNc1nc(N2CCOCC2)c2[nH]c(NCCCCCC)nc2n1,-94.9% (active),-81% (active),-92.7% (active),-63.8% (active),–,-53.6% (active),-51.5% (active),-32.3% (active),-97.2% (active)
O=C(Nc1ccc(-n2cc(-c3ccncc3)c(-c3ccc(Cl)c(O)c3)n2)cc1)c1ccc(Cl)c(C(F)(F)F)c1,66.6%,-37.3% (active),-24.3% (active),-33.5% (active),71.8,-1.8% (active),35.2%,3.34% (active),-19.8% (active)
N#Cc1c2cccnc2c2nnc3cc(Cl)c(Cl)cc3n12,75%,30.8%,10.2%,-3.12% (active),–,7.72% (active),80.8%,29.1%,-31.8% (active)
O=C(Nc1cccc2[nH]c(C(F)(F)F)nc12)c1ccc(F)cc1,81.8%,63%,82.7%,84%,19,65.5%,–,51.7%,113%
O=C(Nc1ccc(-n2cc(-c3ccncc3)c(-c3ccc(Cl)c(O)c3)n2)cc1)Nc1ccc(Cl)c(C(F)(F)F)c1,31.1%,-32.6% (active),2.3% (active),-32.5% (active),63.6,-1.95% (active),1.43% (active),–,-12.1% (active)
O=C(Nc1ccc(-n2cc(-c3ccncc3)c(-c3ccc(Cl)c(O)c3)n2)cc1)c1cc(Cl)cc(Cl)c1,–,12.3%,57.3%,-32.1% (active),95.9,24.3%,75.7%,–,61.3%
Cc1[nH]n(C(=S)Nc2nc3cc(Cl)c(F)cc3s2)c(=O)c1N=Nc1ccc(F)c(Cl)c1,100%,93%,104%,–,65.8,-16.5% (active),80.1%,19.3%,129%

# — PubChem BioAssay (NCI)
